This is a sample that favours compounds with a hit; in the whole collection about 10% have one here.
BAZ2B inh = qHTS Assay for Inhibitors of BAZ2B; hit rate 4.4% among 360,000; AlphaScreen BAZ2B-H3K14Ac peptide displacement; Bromodomain adjacent to zinc finger domain protein 2B (Homo sapiens), Q9UIF8; Potency, µM (top dose mostly 114 µM), actives largely listed as inhibitors; also: nearly all actives have a fitted effect of over 60% in size
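Multi-concentration screen (max 110 uM) measuring displacement of acetylated histone H3 peptide from BAZ2B by AlphaScreen, using 50 nM protein, 50 nM peptide and 10 ug/mL streptavidin donor plus Ni-chelate acceptor beads.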
G9a inh = qHTS Assay for Inhibitors of Histone Lysine Methyltransferase G9a; Histone-lysine N-methyltransferase EHMT2 (Homo sapiens), Q96KQ7; G9a H3K9 monomethylation, AlphaScreen, 2 h; Potency, µM (series often up to 102 µM), hits mostly inhibitors; hit rate 8.8% among 350,000; also: nearly all actives have a fitted effect of over 75% in size
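Step 1: enzyme (final 20 nM) with compound, 15 min RT. Step 2: substrate peptide 500 nM and SAM 20 uM, 2 h RT. Step 3: anti-H3K9me1 antibody and AlphaScreen beads, 10 min, then plate read.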
JMJD2A Tudor = qHTS Assay for Inhibitors of JMJD2A-Tudor Domain. Lysine-specific demethylase 4A (Homo sapiens), O75164. AlphaScreen JMJD2A-Tudor / H3K4me3 peptide binding. Potency, µM (top dose mostly 114 µM), hits mostly inhibitors. hit rate 4.4% among 390,000. AID 504339, 2011; also: nearly all actives have a fitted effect of over 50% in size
HP1b binding inh = HTS for Inhibitors of HP1-beta Chromodomain Interactions with Methylated Histone Tails; Chromobox protein homolog 1 (Homo sapiens), P83916; AlphaScreen HP1-beta / biotin-H3K9me3 peptide binding; Potency, µM (highest dose often 114 µM), most hits filed as inhibitors; hit rate 0.56% among 390,000; also: nearly all actives have a fitted effect of over 70% in size
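Compound inhibition of the preformed complex between 50 nM HP1-beta and 50 nM biotinylated H3K9me3 peptide was read by AlphaScreen. Buffer was PBS pH 7.4 with 0.01% Tween-20. Incubations ran 30 min at room temperature, with 10 ug/mL donor/acceptor beads.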
Six1-Eya2 inh = qHTS Assay for Inhibitors of the Six1/Eya2 Interaction; AID 651725, 2012; hit rate 0.56% among 360,000; activity change, % (no concentration beside the values); AlphaScreen GST-Six1/His-Eya2 binding, biochemical; hits give low values; in the data active = activity change below about -65%; inconclusive = mostly about -30% to -63%
Target sequence (O00167 whole entry, looked up): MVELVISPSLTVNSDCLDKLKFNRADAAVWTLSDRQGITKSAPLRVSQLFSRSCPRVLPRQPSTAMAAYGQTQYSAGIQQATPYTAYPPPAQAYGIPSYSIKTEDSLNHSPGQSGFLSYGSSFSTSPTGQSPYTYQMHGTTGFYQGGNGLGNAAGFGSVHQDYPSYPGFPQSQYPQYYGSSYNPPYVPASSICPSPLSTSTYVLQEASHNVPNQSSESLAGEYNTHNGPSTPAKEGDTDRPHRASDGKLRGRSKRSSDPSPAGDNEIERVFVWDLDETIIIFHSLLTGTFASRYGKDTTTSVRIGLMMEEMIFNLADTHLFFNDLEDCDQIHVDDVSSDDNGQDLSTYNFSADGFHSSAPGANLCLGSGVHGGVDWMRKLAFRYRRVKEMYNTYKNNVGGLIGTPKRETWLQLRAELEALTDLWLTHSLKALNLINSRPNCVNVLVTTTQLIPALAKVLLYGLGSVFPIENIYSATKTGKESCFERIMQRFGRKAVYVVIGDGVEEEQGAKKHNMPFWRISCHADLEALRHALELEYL
Target sequence (Q15475 whole entry, looked up): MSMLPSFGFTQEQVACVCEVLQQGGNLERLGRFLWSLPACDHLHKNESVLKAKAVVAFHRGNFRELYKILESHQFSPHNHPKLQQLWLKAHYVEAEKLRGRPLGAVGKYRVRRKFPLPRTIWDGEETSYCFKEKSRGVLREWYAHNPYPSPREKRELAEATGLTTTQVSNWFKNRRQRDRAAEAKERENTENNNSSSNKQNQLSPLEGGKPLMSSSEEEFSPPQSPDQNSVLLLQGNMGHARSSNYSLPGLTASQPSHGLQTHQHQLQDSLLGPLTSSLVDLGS
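GST-Six1 + His-Eya2 (5X stock: 250/500 nM); Tris pH 8.0, 300 mM NaCl, 0.05% BSA, 0.02% Tween 20; GSH donor/Ni acceptor beads; 1 h 37 °C dark; AlphaScreen readout.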
CtBP-E1A blk = qHTS Assay for Inhibitors of the CtBP/E1A Interaction. CtBP / adenovirus E1A interaction (AlphaScreen). AlphaScreen GST-E1A/His-CtBP binding, 1536-well; hits give low values. activity change, % (test concentration not listed). hit rate 0.49% among 340,000; in the data active = activity change below about -65%; inconclusive = mostly about -30% to -63%
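Homogeneous bead-based format: GST-tagged E1A captured on glutathione donor beads, His-tagged CtBP on nickel acceptor beads; compounds precede bead addition by 2 h at 37 °C.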
Hits are given with their value; – = inactive; ? = inconclusive; · = not tested or not shown; [ ] = remark or other dose. Unless noted, calls follow the shape of the dose curve; as a rule, active = well fitted inhibition curve with a large enough effect; inconclusive = small, poorly fitted or top-dose-only effect; inactive = no such curve, though single readings can be large or run the other way.

SMILES | BAZ2B inh | G9a inh | JMJD2A Tudor | HP1b binding inh | Six1-Eya2 inh | CtBP-E1A blk
Fc1ccc(-c2csc(-c3nc(-c4ccc(Br)s4)cs3)n2)cc1 | – | – | – | – | · | ·
CCN(CC)S(=O)(=O)c1ccc2c(c1)N(CC(=O)N1CCN(c3cccc(C(F)(F)F)c3)CC1)C(=O)CO2 | – | – | – | – | · | ·
CCN(CC)C(=O)c1c(-c2ccccc2)c(-c2ccccc2)nn(C)c1=O | – | – | – | – | · | ·
CCOC(=O)c1c(C)[nH]c(C)c1S(=O)(=O)N1CCN(c2ccccc2OC)CC1 | – | – | – | – | · | ·
CN(CC(=O)Nc1cccc(C#N)c1)Cc1ccc(Cl)cc1 | – | – | – | – | – | –
O=C(O)c1cc(NS(=O)(=O)c2ccc(NC3CCCCC3)c([N+](=O)[O-])c2)cc(C(=O)O)c1 | – | ? | – | – | – | –
O=C(Cn1c(=O)c2cccn2c2ccc(F)cc21)N1CCN(c2ccccc2F)CC1 | – | – | – | – | · | ·
CCOc1ccccc1NC(=O)CCc1c(C)nn(-c2ccc(N3CCOCC3)nn2)c1C | – | – | – | – | · | ·
CN1CCN(c2cc(N3CCN(C(=O)c4ccco4)CC3)c3c4c(onc24)-c2ccccc2C3=O)CC1 | 15.8µM | 35.5µM | 39.8µM | ? | ? | ·
O=C(CCc1ccccc1)N1CCN(c2ccccc2F)CC1 | – | – | – | – | – | –
CCn1c(Sc2nc(C)nc3scc(-c4cccs4)c23)n[nH]c1=O | – | 45µM | – | – | – | –
Nc1nc(SCC(=O)Nc2ccc(Oc3ccccc3)cc2)n[nH]1 | – | – | – | – | – | –
Cc1cccc(C)c1N1CCN(C(=O)N2CCOCC2)CC1 | – | 35µM | ? | – | – | –
C[C@@H]1CN=C2N(CCNC(=O)CCC3CCCCC3)[C@H](Cc3ccc(O)cc3)CN21 | – | –[12.7 µM] | 50.1µM | – | – | –
Cc1ccc(NC2=C(Cl)C(=O)OC2OC(=O)c2ccco2)cc1C (stereo not drawn) | – | – | – | – | – | –
COc1cc(NC(=S)NC2CC(C)(C)NC(C)(C)C2)c(OC)cc1Cl | – | 50.1µM | – | – | – | –
CC(C)C(NS(=O)(=O)c1cccc2cccnc12)C(=O)Nc1ccc(OC(F)(F)F)cc1 (stereo not drawn) | – | – | – | – | · | ·
COc1ccc(C/C(C)=N/NC(=S)Nc2ccccc2F)cc1 | – | ? | ? | ? | – | –
Cc1[nH]c2ccccc2c1/C=N/Nc1nc(Nc2ccccc2)nc(N2CCOCC2)n1 | 40µM | · | ? | – | – | –
Nc1c(Br)cc(Br)c2c1C(=O)c1c(cccc1S(=O)(=O)O)C2=O | · | · | ? | ? | ? | -74
CCN(CC)S(=O)(=O)c1cccc(-c2n[nH]c(=S)n2C)c1 | – | ? | 17.8µM | ? | – | –
CCCCCNC(=O)c1cc2c(=O)n3ccccc3nc2n1C | ? | ? | ? | – | · | ·
Cc1ccccc1OC(=O)CSc1nnc(-c2ccc3c(c2)OCO3)o1 | – | ? | – | – | · | ·
Cc1cc(NC(=O)Nc2nnc(N(C)Cc3ccccc3)s2)ccc1Br | – | – | – | – | · | ·
NCCCN(Cc1ccc(Cl)c(Cl)c1)c1ccccn1 | · | · | – | – | · | ·
SMILES | BAZ2B inh | G9a inh | JMJD2A Tudor | HP1b binding inh | Six1-Eya2 inh | CtBP-E1A blk
CCc1ccc(NC(=O)CSc2nc3c([nH]c4ccccc43)c(=O)n2C)cc1 | – | – | – | – | · | ·
Cc1cc(C)cc(NC(=O)CCCn2c3ccccc3c(=O)c3ccccc32)c1 | – | – | – | – | · | ·
CN1C(=O)/C(=C2\SC(=S)N(CCCCCC(=O)O)C2=O)c2ccccc21 | – | – | ? | 40µM | – | –
COc1ccc(CCNC(=O)CSc2nnc(Cc3csc(N)n3)n2C)cc1OC | 22.4µM | – | 50.1µM | – | – | –
O=C(CNc1ccc(Cl)c(C(F)(F)F)c1)N1CCN(S(=O)(=O)c2ccccc2)CC1 | · | · | 79µM | – | – | –
CCOc1ccccc1NC1=C(Cl)C(=O)N(c2ccc(OC)cc2)C1=O | ? | ? | ? | – | – | ?
O=C(NNS(=O)(=O)c1ccc([N+](=O)[O-])cc1)C(=O)Nc1cccc(C(=O)O)c1 | 56.2µM | 8.91µM | ? | – | – | –
COc1ccccc1C1C([N+](=O)[O-])=CC([N+](=O)[O-])=CN1C (stereo not drawn) | – | ? | – | – | – | –
CC1CCn2c(nc3cc(C(=O)NCc4ccc(F)cc4)ccc32)C1 (stereo not drawn) | – | – | – | – | · | ·
CC1=NN(Cc2ccccc2)C(=O)/C1=C\c1ccc(N(C)C)cc1 | 10µM | 11.2µM | ? | ? | – | –
N#CC1=C(N)OC2=C(CC/C2=C\c2ccccc2Cl)C1c1ccccc1Cl (stereo not drawn) | ? | 22µM | ? | – | – | ·
CCOC(=O)c1c(NC(=O)c2ccc(Br)o2)sc(C)c1CC | – | – | – | – | – | –
CCCn1c(SC2C(=O)CC(C)(C)CC2=O)nc2c1c(=O)n(C)c(=O)n2C | ? | 56.2µM | – | – | – | –
CCOc1cc(/C=C2\CCCC(C(=O)C(F)(F)F)=C2O)ccc1O | – | 20µM | – | – | – | –
O=C(COC(=O)/C=C/c1cccs1)Nc1nc(-c2cccc(Br)c2)cs1 | – | – | – | – | – | –
OCCN(Cc1ccccc1)Cc1ncccc1O | · | · | – | – | – | –
O=C(N/N=C/C=C/c1ccco1)c1cccc([N+](=O)[O-])c1 | – | ? | – | – | – | –
[O-][N+]1=c2ccc(Nc3ccccc3)cc2=NC12CCCCC2 | 20µM | · | 40µM | ? | ? | ?
Cc1ccc(N2CCN(c3ncccc3[N+](=O)[O-])CC2)c(C)c1 | 28µM | 18µM | 40µM | ? | ? | –
COc1cccc(N2C(=O)C(CC(=O)Nc3ccccc3)N(C3CCCCC3)C2=O)c1 (stereo not drawn) | – | – | – | – | – | –
O=C(O)c1cc(NCc2c(F)cccc2Cl)ccc1N1CCOCC1 | – | 13µM | – | – | – | –
O=C(Nc1ncccn1)c1cc([N+](=O)[O-])cc([N+](=O)[O-])c1 | – | – | – | – | – | –
CCOc1cc(C(=O)Nc2cccc(-c3nc4ccccc4o3)c2)cc(OCC)c1OCC | – | – | – | – | · | ·
CCN(CC(=O)Nc1ccc(NC(C)=O)cc1)C(=O)c1cccc(-n2cccc2)c1 | 50µM | 50µM | – | ? | – | –
O=C(Nc1ccc([N+](=O)[O-])cn1)c1cc(-c2cccc(Br)c2)nc2ccccc12 | – | ? | – | – | – | –
CCOC(=O)c1c(CSc2ccccc2)n(C)c2ccc(O)c(CN3CCN(C)CC3)c12 | ? | · | 45µM | – | – | ?
COc1ccc(NC(=O)C(NS(=O)(=O)c2ccc3c(c2)CCCC(=O)N3)C(C)C)c(OC)c1 (stereo not drawn) | – | – | – | – | · | ·
